Screens: PubChem BioAssay, National Center for Advancing Translational Sciences (NCATS)
A488 autofl: A488 region autofluorescence; actives 0.1% (n = 59,000); compound autofluorescence, A488 spectral region, dye equivalency; Compound Type: qHTS ECL - MLSMR; max dye equivalency, M
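Intrinsic compound fluorescence is measured in 100 mM Tris buffer at pH 8.0 following 15 min incubation at room temperature. Intensities at 480 nm excitation/540 nm emission are calibrated to an on-plate A488 concentration series, giving dye-equivalent concentrations.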
Rhodamine fluor: compound autofluorescence in rhodamine spectral region; AID 594; actives 0.05% (n = 59,000); Rhodamine-region fluorescence, 547/598 nm, Tris buffer; active compounds read high; max dye-equivalent concentration, M; in the data active = max dye-equivalent concentration above about 11 nM; inconclusive = between about 1.1 nM and that limit
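Compounds in 100 mM Tris buffer, pH 8.0, were incubated 15 min at room temperature, then read at 547 nm excitation and 598 nm emission. Fluorescence was normalized against a per-plate six-point rhodamine standard curve as dye-equivalent concentration.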
A647 fluor: compound autofluorescence in A647 spectral region | Compound fluorescence, A647 channel (570/671 nm), Tris buffer | max dye-equivalent concentration, M | 59,000 tested, under 10 active | AID 592;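 also: values scaled relative to a standard on each plate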
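Spectral profiling of library compounds in pH 8.0 Tris: 15 min room-temperature incubation, single ex/em pair (570/671 nm), response normalized to Alexa 647 equivalents.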
Texas Red fluor: compound fluoresces in the Texas Red spectral region; max dye-equivalent concentration, M; Compound fluorescence, Texas Red channel, 547/618 nm; active compounds read high; AID 587; actives 0.06% (n = 59,000); in the data active = max dye-equivalent concentration above about 10 nM; inconclusive = between about 1.1 nM and that limit
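Fluorescence at ex 547/em 618 nm, normalized against an on-plate Texas Red standard series to give dye-equivalent concentration per compound concentration. Buffer 100 mM Tris, pH 8.0; 15 min RT incubation before CCD imaging.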
Fluorescein autfl: fluorescein region autofluorescence; AID 593; max fluorescein-equivalent concentration, M; Compound autofluorescence, 480/540 nm, fluorescein-equivalent; active compounds read high; actives 0.91% (n = 59,000); in the data active = max fluorescein-equivalent concentration above about 10 nM; inconclusive = between about 1.1 nM and that limit
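Library compounds, added at multiple concentrations to pH 8.0 Tris buffer (100 mM), incubate 15 min at room temperature before CCD imaging at 480 nm excitation and 540 nm emission.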
Resorufin autofl: resorufin region autofluorescence. Compound fluorescence, resorufin region 547/598 nm, buffer; active compounds read high. actives 0.04% (n = 59,000). AID 588. max dye-equivalent concentration, M
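Compounds in 100 mM Tris buffer, pH 8.0, incubated 15 min at room temperature, then read with 547 nm excitation and 598 nm emission filters. Fluorescence was converted to dye-equivalent concentration using an on-plate six-point resorufin standard curve.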
* = called active by the depositor; i = inactive; ? = inconclusive; ! = not confirmed by another sample. In the library only some 0.9% were active in any assay of this set; here they are far more common. Unless noted, no rule for the calls is given here.

SMILES | A488 autofl | Rhodamine fluor | A647 fluor | Texas Red fluor | Fluorescein autfl | Resorufin autofl
COc1ncc2nc(-c3cccs3)c(=O)n(CCC#N)c2n1 | i | i | 1.4e-08 | i | ? | i
COc1cccc(Nc2ncc3nc(-c4cccs4)c(=O)n(C[C@H]4CCCO4)c3n2)c1 | ? | i | 1e-09 | i | 4.2e-08M* | i
O=C(/C=C\c1ccc(O)cc1)c1ccc(O)cc1O | ? | i | 2e-08 | ? | 3.7e-08M* | i
Cc1cc(=O)oc2c(CN3CCC(C)CC3)c(O)c(Cl)cc12 | i | ? | 1e-09 | i | 1.1e-08M* | i
CCN[C@@H]1C[C@H](N)[C@H](O[C@H]2OC(CN)=CC[C@H]2N)[C@@H](O)[C@H]1O[C@H]1OC[C@@](C)(O)[C@@H](NC)[C@@H]1O | i | i | 1e-09 | i | 2.4e-08M* | i
CCOC(=O)N1CCC(Nc2nc3ccccc3n3nnnc23)CC1 | i | i | 4e-08 | i | 1.1e-08M* | i
O=C1[C@@H]2C=CC=CC2=NC(=S)N1CCN1CCC(=C(c2ccc(F)cc2)c2ccc(F)cc2)CC1 | i | i | 4.9e-08 | i | ? | i
Cc1cc(C)c(S(=O)(=O)N(CC(=O)O)C2CCCCC2)c(C)c1 | i | i | 3.5e-08 | i | 2.6e-08M* | i
Cc1ccccc1CNc1ncnc2c1ncn2[C@@H]1O[C@@H](CO)[C@H](O)[C@@H]1O | i | i | 1.2e-09 | ? | 2e-08M* | i
C[C@@]12CCC(=O)C=C1CC[C@H]1[C@@H]2[C@@H](O)C[C@]2(C)[C@@H]1CC[C@@]2(O)C(=O)CO | i | i | 2.2e-08 | i | ? | i
COc1cc(C(=O)N(CCc2ccccc2)C2CC3CCC(C2)N3C)cc(OC)c1OC (configuration not stated) | i | i | 6.2e-09 | ? | i | i
Nc1nc(Cl)nc2c1ncn2[C@@H]1O[C@@H](CO)[C@@H](O)[C@H]1O | i | i | 5.8e-09 | i | ? | i
CCCCCCCCCC(=O)N[C@@H](CN1CCOCC1)[C@@H](O)c1ccccc1 | i | i | 2.6e-09 | i | ? | i
O=C(c1ccc(Cl)cc1)C1C2C(=O)N(c3ccccc3)C(=O)C2C2CCCN21 (configuration not stated) | ? | i | 3.8e-08 | i | 5.2e-08M* | i
O=c1c(-c2ccccc2)n[nH]c2ccccc12 | i | i | 1e-09 | i | i | i
C[C@@]12CC[C@H]3[C@H](CC=C4C[C@@H](O)CC[C@@]43C)[C@@H]1CC[C@@H]2N(CCO)CCO | i | i | 1.4e-08 | i | i | i
CCN1CC=C2C(C1)C(c1ccc(Cl)s1)C(C#N)=C(N)C2(C#N)C#N (configuration not stated) | ? | i | 1e-09 | i | 8.6e-08M* | i
COc1ccc2cc3c(N)c(C(=O)NCc4ccco4)sc3nc2c1 | i | i | 1e-09 | i | 2.4e-08M* | i
Cc1ccc(C)n1Cc1ccc(C(=O)O)cc1 | i | i | ? | i | 1.1e-08M* | i
Clc1ccc(CN2CCCN(Cc3ccc(Cl)cc3)C2c2cc3ccccc3c3ccccc23)cc1 | i | i | 3.5e-09 | i | 1.2e-08M* | i
COc1ccc(C(=O)N2CCC3(CC2)CN(c2cccc(-c4ccccc4)c2)C3)cc1 | i | i | 1.4e-09 | i | i | i
CO/N=C(\C(=O)N[C@@H]1C(=O)N2C(C(=O)O)=C(CSc3nc(=O)c(O)nn3C)CS[C@@H]12)c1csc(N)n1 | i | i | 1e-09 | i | ? | i
CSc1c(C#N)c(N)c(C#N)c2c1COC(C)(C)C2 | i | i | 1e-09 | i | ? | i
Oc1ccc([C@@H]2CNCc3sccc32)cc1O | i | i | 3.7e-08 | i | ? | i
COc1c2ccoc2cc2oc(=O)ccc12 | i | i | 4e-09 | i | i | i
SMILES | A488 autofl | Rhodamine fluor | A647 fluor | Texas Red fluor | Fluorescein autfl | Resorufin autofl
N#CC(C(=O)NCc1ccccc1)c1nc2ccccc2nc1N1CCCC1 (configuration not stated) | 2.2e-08M* | i | 2.6e-09 | i | 3.9e-07M* | i
Cc1ccc(NC(=O)COC(=O)CCc2c[nH]c(=O)[nH]2)cc1 | i | i | 1.3e-08 | i | ? | i
CCOC(=O)C1=C(C)NC(C)=C(C(=O)OC)[C@@H]1c1cccc(Cl)c1Cl | i | i | 4e-08 | i | ? | i
CN1C2C=C3C(C#N)=C(N)C(C#N)(C#N)[C@@H](c4ccsc4)[C@@H]3C1CC2 (some centres not stated) | i | i | 3e-09 | ? | i | i
N#CCCn1c(=O)c(-c2cccs2)nc2cnc(Nc3ccccc3)nc21 | i | i | 1e-09 | i | ? | i
CC(=O)[C@@H]1[C@@H]2C(=O)N(Cc3ccccc3)C(=O)[C@@H]2C2c3ccccc3C=CN21 (some centres not stated) | i | i | 4e-08 | i | 1.5e-08M* | i
Nc1ccn([C@H]2O[C@@H](COP(=O)(O)O)[C@@H](O)[C@H]2O)c(=O)n1 | i | i | 1e-09 | ? | i | i
CCC1(c2ccccc2)C(=O)NCNC1=O | i | i | 3.4e-08 | i | 1.2e-08M*! | i
Nc1nc(N)c(N=Nc2ccc(C(=O)O)c(O)c2)c(N)n1 | i | i | 1e-09 | i | 1.4e-08M* | i
Cc1ccccc1-n1c(=O)/c(=C\c2ccco2)s/c1=C(/C#N)C(=O)Nc1ccccc1 | i | i | 1e-09 | i | 1.4e-08M* | i
C[C@@]12C[C@H](O)[C@@H]3[C@H](CCC4=CC(=O)CC[C@]43C)[C@H]1CC[C@@H]2c1csc(N)n1 | i | i | 1.4e-09 | ? | ? | i
Cc1ccc2[nH]c3c(c2c1)CN(C(=O)CN1CC(C)OC(C)C1)CC3 (configuration not stated) | i | i | 8.9e-08 | i | 1.1e-08M* | i
Cc1ccc(/C=C/C2=Cc3c(sc(NC(=O)CSc4n[nH]c(N)n4)c3C#N)C(C)(C)C2)o1 | ? | 2.8e-08M* | 3.9e-08 | 5.9e-08M* | 1.2e-07M* | 2.4e-08M*
Cn1c(=O)[nH]c(=O)c2c1nc(NCc1ccccc1)n2CC(O)c1ccccc1 (configuration not stated) | ? | i | 1e-09 | i | 3.6e-08M* | i
COc1cccc(/C=C/c2ccncc2)c1OC | i | i | 2.7e-08 | i | i | i
COC(=O)C1=CO[C@@H](C)[C@H]2CN3CCc4c([nH]c5ccccc45)[C@@H]3C[C@H]12 | i | i | 1.9e-09 | i | 1e-08M*! | i
O=C1OC(=O)[C@@H]2[C@@H]1[C@@H]1CC[C@H]2O1 | i | i | 1e-09 | i | ? | i
CCCOc1ccc(/C=c2\sc3nc(-c4ccco4)nn3c2=O)cc1OCC | ? | i | 1.5e-08 | i | 3.2e-08M* | i
Cc1cccc(N=c2oc3cc(O)ccc3cc2C(N)=O)c1 | i | i | 1.9e-08 | i | 1.2e-08M* | i
CN1C[C@@H](C(=O)N[C@]2(C)O[C@]3(O)[C@H]4CCCN4C(=O)[C@H](Cc4ccccc4)N3C2=O)C[C@H]2c3cccc4[nH]cc(c34)C[C@@H]21 | i | i | 1.3e-09 | i | ? | i
C[C@@H]1C[C@@H]2[C@H]3CCC4=CC(=O)C=C[C@]4(C)[C@]3(Cl)[C@@H](O)C[C@@]2(C)[C@@]1(O)C(=O)CO | i | i | 5.2e-08 | i | ? | i
